The text below walks through data of PubChem BioAssay.

Experiment [1] in a line: antimalarial activity against Dd2 strain (AID 2302;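 active = growth inhibition above 50% at the single 2 µM test dose, taken to imply half-maximal potency below 2 µM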;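 note: 0% = DMSO untreated growth and 100% = chloroquine plus artemisinin killed control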). The settings on record: P. falciparum Dd2 in RBCs, LDH growth readout, 72 h; at 2 µM; stronger effect = higher value.
The nature of experiment [2]: human hepatoma cell viability loss – ATP luminescence, cytotoxicity control for P. falciparum antimalarial project, primary screen (AID 2303;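 active = inhibition above 50%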;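 note: 0% = DMSO wells and 100% = digitonin-killed cells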). The settings on record: HepG2 viability, 24-48 h, at 10 µM, stronger effect = higher value.
The target of experiment [3] is L-lactate dehydrogenase (Plasmodium falciparum (isolate CDC / Honduras)) (UniProt Q27743). Description: PfLDH activity inhibition – cell lysate, 3D7 strain, counter-screen for P. falciparum growth inhibition project (AID 2304).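 Note: 0% = vehicle and 100% = reference inhibitor.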 Particulars: P. falciparum 3D7 crude extract, LDH APAD/NBT absorbance; at 2 µM; stronger effect = higher value. A general note: A counterscreen serves to expose hits that act by an unwanted route or on another target.

Experiment [4] can be described thus: inhibition of 3D7 malaria parasite growth – strain 3D7 (AID 2306).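 Note: 0% = DMSO wells and 100% = chloroquine plus artemisinin control wells.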 Particulars: P. falciparum 3D7 erythrocytic growth, LDH absorbance, 72 h; at 2 µM; stronger effect = higher value.
In experiment [5] the target is Calcium-dependent protein kinase 1 (Plasmodium falciparum (isolate 3D7)) (UniProt P62344). The experiment can be described thus: PfCDPK1 kinase inhibitors, biochemical, TCAMS library (AID 1159585; cut-off not given, nearly all actives have IC50 up to about 0.98 µM;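 note: inhibitors leave more ATP so luminescence rises with inhibition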). Particulars: recombinant PfCDPK1, Kinase-Glo ATP depletion luminescence. (Kinase-Glo measures the ATP left after a reaction by luminescence.)
The target in experiment [6] is Plasmodium falciparum protein kinase 6 (PK6, PF3D7_1337100) (UniProt Q8IDW1). Description: PfPK6 kinase inhibitors, biochemical, TCAMS library (AID 1159586). The settings on record: recombinant PfPK6, Kinase-Glo ATP depletion luminescence.
Experiment [7] addresses Protein kinase 7 (PK7), Plasmodium falciparum 3D7 (PF3D7_0213400) (UniProt Q7YTF7). The experiment can be described thus: inhibition of Plasmodium PK7 catalytic activity – biochemical, TCAMS antimalarial set, Kinase-Glo luminescence (AID 1159587). The settings on record: recombinant PfPK7, Kinase-Glo ATP depletion luminescence.
Experiment [8] deals with Calcium-dependent protein kinase 4 (Plasmodium falciparum (isolate 3D7)) (UniProt Q8IBS5). The experiment can be described thus: PfCDPK4 kinase inhibitors, biochemical, TCAMS library (AID 1159588; cut-off not given, nearly all actives have IC50 up to about 0.91 µM). Particulars: recombinant PfCDPK4, Kinase-Glo ATP depletion luminescence.

A number with no mark means an inactive call. For some assays here: Entries with a potency or affinity are not part of this list. Active and inactive are the calls of the source. Unless noted, the rule behind the calls is not given here.

Sequence of Protein kinase 7 (PK7), Plasmodium falciparum 3D7 (PF3D7_0213400) (Q7YTF7 1-343): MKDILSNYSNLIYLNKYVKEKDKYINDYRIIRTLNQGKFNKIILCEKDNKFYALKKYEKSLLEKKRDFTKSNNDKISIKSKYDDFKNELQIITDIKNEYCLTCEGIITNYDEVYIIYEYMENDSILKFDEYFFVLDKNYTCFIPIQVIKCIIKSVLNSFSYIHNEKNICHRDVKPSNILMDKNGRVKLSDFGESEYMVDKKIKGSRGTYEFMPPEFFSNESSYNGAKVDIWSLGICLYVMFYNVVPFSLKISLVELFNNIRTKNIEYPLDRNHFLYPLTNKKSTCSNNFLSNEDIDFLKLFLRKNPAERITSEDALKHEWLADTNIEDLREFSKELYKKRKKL
Sequence of Calcium-dependent protein kinase 4 (Plasmodium falciparum (isolate 3D7)) (Q8IBS5 whole entry, looked up): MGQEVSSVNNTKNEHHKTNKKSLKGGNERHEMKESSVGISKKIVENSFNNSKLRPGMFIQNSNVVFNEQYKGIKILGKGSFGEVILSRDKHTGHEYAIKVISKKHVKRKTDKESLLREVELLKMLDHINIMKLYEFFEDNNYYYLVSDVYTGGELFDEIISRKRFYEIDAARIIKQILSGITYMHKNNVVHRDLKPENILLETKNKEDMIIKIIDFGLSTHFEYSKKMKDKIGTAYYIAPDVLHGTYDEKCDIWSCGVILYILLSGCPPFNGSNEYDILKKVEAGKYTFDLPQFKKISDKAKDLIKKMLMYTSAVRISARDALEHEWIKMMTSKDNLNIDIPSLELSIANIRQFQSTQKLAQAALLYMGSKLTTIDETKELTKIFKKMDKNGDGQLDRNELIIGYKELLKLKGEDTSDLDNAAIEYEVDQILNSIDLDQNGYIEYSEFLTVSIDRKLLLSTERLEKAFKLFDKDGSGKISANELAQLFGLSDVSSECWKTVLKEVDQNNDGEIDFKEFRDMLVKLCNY
Sequence of L-lactate dehydrogenase (Plasmodium falciparum (isolate CDC / Honduras)) (Q27743 whole entry, looked up): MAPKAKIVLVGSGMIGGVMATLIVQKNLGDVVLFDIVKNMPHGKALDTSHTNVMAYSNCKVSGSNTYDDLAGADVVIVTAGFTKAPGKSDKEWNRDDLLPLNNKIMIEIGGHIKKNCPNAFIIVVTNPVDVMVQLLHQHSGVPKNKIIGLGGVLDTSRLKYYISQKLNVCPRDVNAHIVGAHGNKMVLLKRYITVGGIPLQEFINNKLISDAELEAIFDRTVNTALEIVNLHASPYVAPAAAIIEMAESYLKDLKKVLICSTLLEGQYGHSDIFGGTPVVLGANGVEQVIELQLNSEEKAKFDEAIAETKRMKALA
Sequence of Plasmodium falciparum protein kinase 6 (PK6, PF3D7_1337100) (Q8IDW1 1-305): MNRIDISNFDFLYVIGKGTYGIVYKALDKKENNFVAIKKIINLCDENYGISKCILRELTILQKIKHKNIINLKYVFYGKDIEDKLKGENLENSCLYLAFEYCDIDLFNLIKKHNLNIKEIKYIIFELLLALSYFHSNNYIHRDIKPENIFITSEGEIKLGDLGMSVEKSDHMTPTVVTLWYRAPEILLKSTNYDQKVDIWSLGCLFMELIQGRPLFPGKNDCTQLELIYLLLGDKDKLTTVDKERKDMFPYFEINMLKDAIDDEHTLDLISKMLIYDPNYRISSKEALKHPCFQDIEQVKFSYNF
Sequence of Calcium-dependent protein kinase 1 (Plasmodium falciparum (isolate 3D7)) (P62344 whole entry, looked up): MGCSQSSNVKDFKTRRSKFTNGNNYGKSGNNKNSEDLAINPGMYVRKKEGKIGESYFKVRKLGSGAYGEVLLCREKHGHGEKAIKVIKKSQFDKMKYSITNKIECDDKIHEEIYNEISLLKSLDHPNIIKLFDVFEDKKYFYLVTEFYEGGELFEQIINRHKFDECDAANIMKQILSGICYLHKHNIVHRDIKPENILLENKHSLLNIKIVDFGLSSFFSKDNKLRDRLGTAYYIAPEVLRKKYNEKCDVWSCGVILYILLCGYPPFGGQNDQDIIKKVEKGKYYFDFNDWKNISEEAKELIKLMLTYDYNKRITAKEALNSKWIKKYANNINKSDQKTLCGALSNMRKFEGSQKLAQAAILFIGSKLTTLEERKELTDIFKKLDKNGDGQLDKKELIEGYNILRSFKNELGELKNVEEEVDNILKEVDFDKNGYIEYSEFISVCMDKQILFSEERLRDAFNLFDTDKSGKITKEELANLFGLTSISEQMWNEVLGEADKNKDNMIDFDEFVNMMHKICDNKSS

In the case of `Cc1ccc(NC(=O)NC2CCN(c3ccnc4cc(Cl)ccc34)CC2)cc1`, the growth inhibition in experiment [1] was 47%; in experiment [4], 101% (active). The results for the inhibition in experiment [2] and in experiment [3] were 4% and -2%, respectively. For the same compound, the outcome in experiment [5], in experiment [6], in experiment [7] and in experiment [8] was inactive.

Regarding `CCNc1nc(OCC(F)(F)F)nc(N(c2ccccc2)c2ccccc2)n1`, the results for the growth inhibition in experiment [1] and in experiment [4] were 83% (active) and 100% (active), respectively. In addition, the inhibition (commonly the drop in the measured response relative to a control, in per cent) in experiment [2] is 5%; in experiment [3] it was 1%. The result in experiment [5], in experiment [6], in experiment [7] and in experiment [8] was inactive.

Regarding `c1ccc(CCNc2ccnc(Nc3ccc4cn[nH]c4c3)n2)cc1`, the results for the growth inhibition in experiment [1] and in experiment [4] were 100% (active) and 101% (active), respectively. For the same compound, the inhibition was 54% (active) in experiment [2] and -3% in experiment [3]. Besides, the result in experiment [5], in experiment [6], in experiment [7] and in experiment [8] was inactive.

With `CN(C)Cc1ccc(-c2cccc(NC(=O)c3cccc(Cl)c3)c2)cc1`, the growth inhibition in experiment [1] is 12%; in experiment [4], 96% (active). The inhibition in experiment [2] was 18%; in experiment [3], -6%. The outcome in experiment [5], in experiment [6], in experiment [7] and in experiment [8] was inactive.

For `O=C(NCc1ccc(Cl)c(Cl)c1)c1ccc(-c2nc3cc(F)c(F)cc3[nH]2)cc1`, the growth inhibition was 12% in experiment [1] and 81% (active) in experiment [4]. Besides, the inhibition in experiment [2] and in experiment [3] was -2% throughout. Further, the result in experiment [5], in experiment [6], in experiment [7] and in experiment [8] was inactive.

In the case of `COc1c(C2CCN(CCCCNC(=O)c3cccc(-c4ccc(C(F)(F)F)cc4)c3)CC2)ccc2c1CCCC2`, the growth inhibition was 45% in experiment [1] and 92% (active) in experiment [4]. Moreover, the inhibition in experiment [2] was 50% (active); in experiment [3], -4%. Moreover, the outcome in experiment [5], in experiment [6], in experiment [7] and in experiment [8] was inactive.

On to `Fc1cccc(COc2ccc(Nc3ncnc4sc(C#C[C@H]5CC[C@H](CN6CCOCC6)N5)cc34)cc2Cl)c1`, for which the growth inhibition in experiment [1] was 23%; in experiment [4], 92% (active). Further, the figures for the inhibition in experiment [2] and in experiment [3] were 16% and -10%, respectively. Also, the result in experiment [5], in experiment [6], in experiment [7] and in experiment [8] was inactive.

For `CCCCCCN1CCCN(Cc2ccc(C(=O)Nc3ccc(CCC)cc3)cc2)CC1`, the growth inhibition was 56% (active) in experiment [1] and 92% (active) in experiment [4]. Also, the inhibition in experiment [2] was 45%; in experiment [3] it was -3%. Also, the result in experiment [5], in experiment [6], in experiment [7] and in experiment [8] was inactive.

As to `COc1ccc(CCOc2c(C)nc(N)nc2N)cc1OC`, the growth inhibition in experiment [1] was 22%; in experiment [4] it was 96% (active). For the same compound, the inhibition in experiment [2] was 66% (active); in experiment [3], 4%. Further, the result in experiment [5], in experiment [6], in experiment [7] and in experiment [8] was inactive.

Take `Cc1cc2ccccc2c(CON2C(N)=NC(N)=NC2(C)C)c1C`: the growth inhibition in experiment [1] was 31%; in experiment [4], 93% (active). Also, the results for the inhibition in experiment [2] and in experiment [3] were 65% (active) and -3%, respectively. Besides, the outcome in experiment [5], in experiment [6], in experiment [7] and in experiment [8] was inactive.

With `COc1ccc(NS(=O)(=O)c2ccc(C(=O)Nc3ccc(OC(F)(F)F)cc3)cc2)cc1N1CCN(CC2CC2)CC1`, the growth inhibition in experiment [1] was -2%; in experiment [4], 89% (active). Moreover, the results for the inhibition in experiment [2] and in experiment [3] were 18% and 3%, respectively. Besides, the result in experiment [5], in experiment [6], in experiment [7] and in experiment [8] was inactive.

On to `Cc1cc(Oc2cc(NC(=O)c3sc4ncn(Cc5ccccc5F)c(=O)c4c3C)cc([N+](=O)[O-])c2)ccc1Cl`, for which the growth inhibition was 24% in experiment [1] and 94% (active) in experiment [4]. The figures for the inhibition in experiment [2] and in experiment [3] were 2% and 3%, respectively. Moreover, the result in experiment [5], in experiment [6], in experiment [7] and in experiment [8] was inactive.

On to `COc1ccc2nccc([C@@H](O)CN3CCC(NCCOc4ccc(F)cc4[N+](=O)[O-])CC3)c2c1`, for which the growth inhibition is 92% (active) in experiment [1] and 99% (active) in experiment [4]. Further, the values for the inhibition in experiment [2] and in experiment [3] were 8% and -1%, respectively. The result in experiment [5], in experiment [6], in experiment [7] and in experiment [8] was inactive.

`CC(C)NCc1cccc(-c2ccc(NS(=O)(=O)c3cccc4cccnc34)cc2)c1`: the growth inhibition in experiment [1] is 10%; in experiment [4], 90% (active). The inhibition in experiment [2] is 21%; in experiment [3], 5%. For the same compound, the result in experiment [5], in experiment [6], in experiment [7] and in experiment [8] was inactive.

Turning to `C=CCc1cc(OC)ccc1OCCCOc1c(C)nc(N)nc1N`, the growth inhibition in experiment [1] is 97% (active); in experiment [4], 92% (active). Besides, the values for the inhibition in experiment [2] and in experiment [3] were 67% (active) and -2%, respectively. Besides, the result in experiment [5], in experiment [6], in experiment [7] and in experiment [8] was inactive.

Take `COc1ccc2nccc(NN=Cc3cccc(C)n3)c2c1`: the growth inhibition in experiment [1] is 99% (active); in experiment [4], 100% (active). The inhibition was 16% in experiment [2] and 3% in experiment [3]. Further, the result in experiment [5], in experiment [6], in experiment [7] and in experiment [8] was inactive.

Consider `Clc1ccc(CNc2nc(NCCc3cnc[nH]3)nc(NC3CCCCC3)n2)cc1`, for which the growth inhibition in experiment [1] was 1%; in experiment [4], 100% (active). For the same compound, the inhibition in experiment [2] is -5%; in experiment [3], -3%. In addition, the outcome in experiment [5], in experiment [6], in experiment [7] and in experiment [8] was inactive.

`CN(C)CCCN1CCN(C(=O)c2cc3cc(-c4ccccc4)ccc3n2S(=O)(=O)c2ccccc2)CC1`: the growth inhibition in experiment [1] is 94% (active); in experiment [4], 101% (active). Moreover, the inhibition was 32% in experiment [2] and 4% in experiment [3]. For the same compound, the outcome in experiment [5], in experiment [6], in experiment [7] and in experiment [8] was inactive.

`CS(=O)(=O)c1ccc(CNCc2cccc(-c3cccc(-c4nc5ccc(C(F)(F)F)cc5[nH]4)c3)c2)cc1`: the figures for the growth inhibition in experiment [1] and in experiment [4] were 96% (active) and 103% (active), respectively. Further, the values for the inhibition in experiment [2] and in experiment [3] were 5% and 2%, respectively. Also, the result in experiment [5], in experiment [6], in experiment [7] and in experiment [8] was inactive.
